# Assay outcomes from PubChem.
# ERa coact pot: enhances coactivator binding to human estrogen receptor alpha; coactivator binding (% of control), % at 25.6 µM; TR-FRET ERalpha-LBD/SRC-Cy5 coactivator binding, 2 h; 100 = basal binding, no effect; P03372; 1.3% of 86,000 active; in the data active means activity above about 200%;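 further: binding measured in presence of low estradiol as agonist stimulus; 0% = peptide alone without receptor and 100% = receptor with peptide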
# Target sequence (P03372 whole entry, looked up, the tested form may be a part): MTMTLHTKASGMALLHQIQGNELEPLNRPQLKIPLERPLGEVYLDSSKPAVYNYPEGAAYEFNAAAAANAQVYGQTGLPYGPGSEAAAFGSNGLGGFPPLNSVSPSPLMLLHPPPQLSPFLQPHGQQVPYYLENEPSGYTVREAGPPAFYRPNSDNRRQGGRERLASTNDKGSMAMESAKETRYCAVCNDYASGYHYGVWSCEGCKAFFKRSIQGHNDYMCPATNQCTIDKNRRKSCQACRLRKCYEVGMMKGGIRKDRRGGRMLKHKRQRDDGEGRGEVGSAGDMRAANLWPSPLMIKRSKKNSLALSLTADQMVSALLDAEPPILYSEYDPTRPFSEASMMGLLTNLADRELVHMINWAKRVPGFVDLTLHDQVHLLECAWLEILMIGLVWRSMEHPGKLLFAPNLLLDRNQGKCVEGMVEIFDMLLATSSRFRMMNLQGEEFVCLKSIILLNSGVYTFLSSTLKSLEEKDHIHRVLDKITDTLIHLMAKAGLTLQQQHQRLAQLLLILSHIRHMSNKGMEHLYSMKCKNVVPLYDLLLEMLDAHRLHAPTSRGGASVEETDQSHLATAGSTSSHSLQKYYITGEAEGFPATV
# ERb coact inh: ER-beta (human) coactivator binding inhibition. TR-FRET ER-beta LBD / SRC1-Cy5 peptide binding; receptor agonist-loaded with 1 µM estradiol. AID 633. Q92731. 1.3% of 86,000 active. inhibition, % at 25.6 µM;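 active means compounds whose percent inhibition of the receptor-coactivator binding signal exceeds about 50% in the single-dose screen, limit read from the data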;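 further: 0% = receptor plus peptide wells without compound and 100% = peptide-only wells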
# Calb biofilm kill: kills Candida albicans biofilms | C. albicans biofilm + clotrimazole, Alamar Blue | inhibition, % at 6 µM | 0.14% of 85,000 active | AID 834;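 active means inhibition above 20%; inactive means inhibition below 20%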;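 further: preformed 24 hr biofilms exposed to compound for 48 hr; 0% = biofilm without compound and 100% = blank killed by clotrimazole plus chlorhexidine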
# MT1-MMP txn act: MT1-MMP promoter transcription activation. HT1080 MT1-MMP promoter luciferase reporter, luminescence, overnight; active compounds read high. activation factor at 10 µM. 0.16% of 86,000 active. AID 750;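 active means activation factor of at least 2 for MT1-MMP transcription at 10 µM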
# ERa coact inh: ER-alpha (human) coactivator binding inhibition; AID 629; inhibition, % at 25.6 µM; 1.7% of 86,000 active; P03372; TR-FRET ER-alpha LBD / SRC-1 peptide, estradiol-bound; in the data active means inhibition above about 50%;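 further: 0% = receptor plus peptide control and 100% = peptide only without receptor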
# EphB4 antag: EphB4-ephrin-B2 interaction antagonism; P54760; EphB4 LBD / TNYL-RAW-Alexa532 peptide, fluorescence polarization; inhibition, % at 7 µM; 0.15% of 97,000 active; AID 720;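 active means inhibition above the screen-wide mean inhibition plus 3 SD, cut at about 15% in these data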;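 further: 0% = DMSO wells and 100% = excess unlabeled TNYL-RAW peptide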
# * hit, by the source's call; / = not tested or not shown; + = active, no number; [ ] = remark or other dose. Shown are actives, neighbours in structure and some others; about 3.2% of the full set was active somewhere.
SMILES,ERa coact pot,ERb coact inh,Calb biofilm kill,MT1-MMP txn act,ERa coact inh,EphB4 antag
CSc1ccccc1NC(=O)c1ccccc1N(Cc1ccccc1)S(C)(=O)=O,107,59*,2,1.2,-4,9
CCc1ccc(NC(=O)c2noc3c2CCC3)cc1,43,77*,3,/,81*,4
CCOC(=O)c1ccc2nc(NC(=O)c3cccs3)sc2c1,106,54*[fluorescence artefact?],2,0.6,78*[fluorescence artefact?],9
CCN(C(=O)CN1CCCc2ccccc21)c1c(N)n(Cc2ccccc2)c(=O)[nH]c1=O,105,80*[fluorescence artefact?],7,1.2,-10,/
O=C(c1cnn(-c2ccccc2)c1-n1cccc1)N1CCN(C2CCCCC2)CC1,119,7,11,1.1,4,/
Cc1cc(C)cc(OCc2nnc(SCC(=O)c3ccc(Br)cc3)o2)c1,202*,-18,2,1.2,-19,4
CCOC(=O)c1ccc(-n2c(C)nc3c(cnn3-c3ccccc3Cl)c2=O)cc1,104,-8,4,1.1,-2,3
COc1ccc(CN2CC(C(=O)NCc3cccc(OC)c3)CC2=O)cc1 (stereo not drawn),127,-2,6,1.1,9,-4
COc1ccccc1N1CCN(Cc2cc(Br)c(O)c3ncccc23)CC1,86,29,1,0.7,50*[fluorescence artefact?],10
COc1ccccc1N=c1oc2c(OC)cccc2cc1C(=O)NCc1ccco1,109,10,4,1.3,6,-6
Cc1sc(/N=C/c2ccccc2O)c(C#N)c1C,106,-14,4,2*,2,8
CC1Cc2ccccc2N1Cc1nc2cc(C(F)(F)F)ccc2c(=O)[nH]1 (stereo not drawn),96,-4,3,1.2,-2,-5
CCOc1ccc2[nH]c(=O)c(=O)[nH]c2c1,74,54*,6,1,52*[fluorescence artefact?],-8
O=c1[nH]c2ccc(Cl)cc2c(-c2ccccc2)c1N1CCN(c2ccccn2)CC1,260*[fluorescence artefact?],30,4,1.1,13,/
Cc1ccc(S(=O)(=O)N2CCC(C(=O)NNS(=O)(=O)c3ccc(Cl)cc3)CC2)cc1,/,/,/,/,/,3
Cn1c(N)c(C(=O)CSc2nc3ccccc3n2-c2ccccc2)c(=O)n(C)c1=O,231*[fluorescence artefact?],38,-3,1.2,48,/
S=c1[nH]nc(-c2cc(-c3ccco3)[nH]n2)n1-c1ccccc1Cl,43,50*,1,1.3,33,0
Cn1c(SCC(=O)Nc2ccc3c(c2)oc2ccccc23)nnc1-c1ccccc1,251*[fluorescence artefact?],31,11,1.3,52*,-1
C=CCNc1nc(-c2cccc(OC)c2O)nc2ccccc12,85,29,5,1.2,58*,-6
COCCCn1c2nc3ccccc3nc2c2c(=O)n(-c3ccccc3OC)cnc21,92,1,11,1,0,3
O=C(Nc1ccc(N2CCOCC2)cc1)c1ccncc1,84,20,2,1.7,-2,-6
N#Cc1c(SCC(=O)Nc2nccs2)nc2c(c1-c1ccco1)CCCC2,83,37,6,1.1,64*,1
Cc1nnc(SCc2nnc(-c3ccccc3Br)o2)n1-c1ccccc1,78,28,-2,1.2,44,2
CCc1nc(Nc2ccc(N3CCN(C(C)=O)CC3)cc2)c2oc3ccccc3c2n1,54,61*[fluorescence artefact?],2,1.1,33,-8
COC(=O)c1ccc(Oc2nc(C(N)=O)cc(-c3ccccc3)n2)cc1,264*[fluorescence artefact?],20,-3,1.1,47,1
SMILES,ERa coact pot,ERb coact inh,Calb biofilm kill,MT1-MMP txn act,ERa coact inh,EphB4 antag
CCn1c(COc2cccc(C)c2)nc2ccccc21,85,-5,10,1.1,-7,4
CCOC(=O)N1CCN(c2cc(=O)n(-c3ccccc3Cl)c(=O)[nH]2)CC1,123,74*[fluorescence artefact?],2,1.1,0,2
CCOCCn1cnc2sc(C(=O)Nc3nc(C)c(C(=O)OCC)s3)c(C)c2c1=O,/,/,/,1.2,/,4
CC(C)c1nc2sc3c(SCC(=O)NCc4ccco4)ncnc3c2c2c1CCC2,+[fluorescence artefact?],12,2,1,11,/
O=C(Nc1ccc(N2CCOCC2)c(Cl)c1)c1cc2ccccc2o1,95,-4,-4,2.1*,-7,-2
O=S(=O)(Nc1ccc(-c2nc3cccnc3s2)cc1)c1ccc(Cl)s1,87,11,12,/,77*[fluorescence artefact?],-5
CC(=O)N1CCc2ccc(C(=O)CN3CCN(c4cccc(C)c4C)CC3)cc21,109,-1,6,0.9,8,-2
CCOc1cccc(C(=O)Nc2nc(-c3ccc(S(=O)(=O)N4CCOCC4)cc3)cs2)c1,166,-7,1,1.2,-2,-6
Cc1cc(=O)[nH]c(SCC(=O)NCc2ccco2)n1,56,66*,8,1.2,50,5
CCN(CC)c1ccc(/C=N/N2CCN(Cc3cccc4ccccc34)CC2)c(O)c1,/,/,/,/,/,-6
CCc1nnc(NC(=O)CSc2nc(-c3ccc(OC)cc3)ns2)s1,145,-9,-3,1.2,-2,11
Brc1ccc2c(c1)c1nc3ccccc3nc1n2CCN1CCOCC1,99,45,13,1.4,56*[fluorescence artefact?],/
Cc1ccc2[nH]c(C)c(CN(C)C3CCN(C)CC3)c(=O)c2c1,87,5,3,1,9,/
COc1ccccc1NC(=O)c1cccs1,/,/,/,1.2,/,12
CCCC(=O)Nc1cnc(NC(=O)c2cccc(F)c2)cc1C,115,0,3,1,0,-3
COC(=O)[C@H]1C[C@@H]1[C@H](NC(=O)[C@@H]1CCCN1C(=O)OC(C)(C)C)c1ccccc1,/,/,/,1.2,/,/
COc1ccc(N2CCN(CCCNS(=O)(=O)c3c(C)noc3/C=C/N(C)C)CC2)cc1,97,26,0,1,32,2
CN(C)c1nc(N/N=C\c2ccc(Cl)c([N+](=O)[O-])c2)nc(Nc2ccc(F)cc2)n1,102,31,0,1.2,78*,-6
COc1ccc(-n2c(Cc3cccn3C)nnc2SCC(=O)NC2CCCCC2)cc1,114,-5,64*,1.1,8,/
COC(=O)c1ccccc1NC(=O)c1cc(-c2cccc(OC)c2)on1,156,17,-3,1,25,/
CCOC(=O)CSc1nc2cc(C(=O)OC)ccc2c(=O)n1CCN1CCOCC1,107,4,7,1.2,7,3
CN(c1ccc(F)cc1)S(=O)(=O)c1ccc2[nH]cc(C(=O)O)c(=O)c2c1,47,27,4,1.2,55*[fluorescence artefact?],/
O=C(Nc1cccc(Cl)c1Cl)C1CCN(c2ncccn2)CC1,206*,-6,6,1,-9,-2
C#CC[N+]1(CC#Cc2ccc(C#CC[N+]3(CC#C)CCOCC3)cc2)CCOCC1,81,60*[fluorescence artefact?],-4,/,45,-3
